Screening data (PubChem)
Shown are actives, neighbours in structure and some others; about 2.4% of the full set was active somewhere.
WRN inhibitor: qHTS for Inhibitors of WRN Helicase; WRN helicase unwinding, fluorescent forked duplex, kinetic; Potency, µM (highest dose often 114 µM), hits mostly inhibitors; 360,000 tested, 0.46% active; further: nearly all actives have a fitted effect of over 55% in size
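Enzyme (20 nM final) and test compound sit together 15 min at room temperature before substrate addition. Substrate is a single-forked duplex oligonucleotide (100 nM) labelled with fluorophore and quencher, with 2 mM ATP; helicase unwinding raises red fluorescence, read kinetically.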
FEN1 inhibitor: qHTS Assay for the Inhibitors of Human Flap endonuclease 1 (FEN1) | P39748 | Recombinant FEN1 flap cleavage, fluorescence, 15 min | Potency, µM (top dose mostly 114 µM), hits mostly inhibitors | 390,000 tested, 0.35% active; further: nearly all actives have a fitted effect of over 65% in size
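Recombinant FEN1 (10 nM) was preincubated with pin-transferred compounds for 15 min at room temperature, then flap DNA substrate (50 nM final) was added. Plates were read at 0 and 15 min, and normalized concentration–response data were fitted to a four-parameter Hill equation.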
Pol beta inh: qHTS Assay for Inhibitors of DNA Polymerase Beta | Potency, µM (series often up to 114 µM), hits mostly inhibitors | 340,000 tested, 1.3% active | Pol beta primer extension/strand displacement, fluorescence kinetic | AID 485314, 2010
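Reaction started by 50 nM substrate onto compound-treated Pol beta (10 nM, 15 min preincubation, room temperature); plates read at 0 min and 10 min. Normalized concentration-effect data fitted by four-parameter Hill equation.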
Pol eta inh: qHTS for Inhibitors of Polymerase Eta; AID 588591, 2011; 390,000 tested, 1.2% active; recombinant Pol eta, fluorescent DNA replication assay; Potency, µM (titrated, usually from 114 µM), usual class: inhibitors; DNA polymerase eta (Homo sapiens), Q9Y253
Target sequence (Q9Y253 whole entry, looked up): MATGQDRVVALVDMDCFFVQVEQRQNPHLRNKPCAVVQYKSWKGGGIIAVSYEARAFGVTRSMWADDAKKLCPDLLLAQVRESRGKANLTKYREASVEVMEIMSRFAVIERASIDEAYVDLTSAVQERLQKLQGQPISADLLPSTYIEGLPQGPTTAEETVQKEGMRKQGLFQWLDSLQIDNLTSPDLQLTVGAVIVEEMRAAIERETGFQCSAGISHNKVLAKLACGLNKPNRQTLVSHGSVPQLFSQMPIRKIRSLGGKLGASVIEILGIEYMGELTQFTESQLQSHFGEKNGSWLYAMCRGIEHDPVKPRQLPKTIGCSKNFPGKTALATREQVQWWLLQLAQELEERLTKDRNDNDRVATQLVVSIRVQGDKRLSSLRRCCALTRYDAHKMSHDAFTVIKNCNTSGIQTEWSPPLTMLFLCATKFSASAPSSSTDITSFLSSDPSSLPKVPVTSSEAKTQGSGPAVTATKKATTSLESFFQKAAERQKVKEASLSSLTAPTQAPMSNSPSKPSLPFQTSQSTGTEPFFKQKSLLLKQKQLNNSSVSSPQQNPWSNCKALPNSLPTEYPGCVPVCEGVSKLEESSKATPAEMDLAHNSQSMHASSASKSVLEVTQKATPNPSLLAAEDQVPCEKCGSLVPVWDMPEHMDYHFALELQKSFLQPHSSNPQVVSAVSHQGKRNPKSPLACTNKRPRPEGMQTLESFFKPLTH
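Fluorescent replication assay: 50 nM final substrate added after a 15 min room-temperature compound preincubation with 10 nM enzyme. Signal taken at 0 min and again at 10 min.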
Pol iota inh: qHTS for Inhibitors of Polymerase Iota; 390,000 tested, 1% active; DNA polymerase iota (Homo sapiens), Q9UNA4; Potency, µM (top dose mostly 115 µM), most hits filed as inhibitors; Pol iota fluorescent replication assay, 10 min; AID 588590, 2011
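Pol iota at 10 nM preincubated 15 min with compounds at room temperature; reaction started with fluorescent substrate, 50 nM final. Fluorescence read kinetically at 0 and 10 min; buffer-only wells as negative control.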
POLK inh: qHTS for Inhibitors of Polymerase Kappa; purified Pol kappa, fluorescent DNA synthesis assay, 10 min; Potency, µM (top dose mostly 107 µM), most hits filed as inhibitors; 400,000 tested, 0.53% active
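Enzyme at 10 nM met test compounds for 15 min at room temperature. Substrate addition (50 nM final) began the reaction, which was monitored by fluorescence at 0 and 10 min.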
A number is an active result; i = inactive; ? = inconclusive; nt = no result shown; [ ] = remark or other dose. The call rests on the fitted dose curve; in most records, active means well fitted curve in the direction sought with a large enough effect; inconclusive means small, poorly fitted or top-dose-only effect, or another doubt; inactive means no such curve, though single readings can be large; an effect the other way counts as inactive or inconclusive.

SMILES	WRN inhibitor	FEN1 inhibitor	Pol beta inh	Pol eta inh	Pol iota inh	POLK inh
O=C(Nc1ccc2oc(=O)ccc2c1)c1ccc(-c2ccc(Cl)cc2)o1	i	i	i	i	i	i
O=C(COC(=O)c1cccc(Br)c1)NCc1ccco1	?	i	nt	79µM	25µM	?
CCC(=O)N1CCc2cc(Br)cc(S(=O)(=O)N3CCCC(C(=O)NCc4ccccc4)C3)c21 (centres undefined)	nt	79µM	i	i	79µM	i
CCOC(=O)C1=C(C)N=C2SC(C(=O)OC)=CC(=O)N2C1c1ccc(OC)cc1 (centres undefined)	i[11.6 µM]	i	i	i	89µM	i
CCc1ccc2c(c1)C(NC(C)=O)C(=O)N2CC (centres undefined)	i	i	i	i	i	i
Cc1ccc2c(c1C)-c1c(ccc(C)c1C)C(=O)C2=O	i	?	nt	22.4µM	25.1µM	i
CCN(CCCNC(=O)c1cc2cc3ccc(OC)cc3nc2s1)c1cccc(C)c1	nt	?	4µM	?	79µM	?
O=C(Cc1ccc(S(=O)(=O)N2CCOCC2)s1)Nc1ccccc1Br	i	i	35.5µM	?	?	?
O=C(O)c1c[nH]c2ccc(S(=O)(=O)N3CCN(c4ccc(F)cc4)CC3)cc2c1=O	i	?	20µM	89.1µM	?	?
COc1cccc2c1-c1c(O)cccc1C2=O	i	i	i	i	?	i
COc1cccc(NC(=O)c2oc3ccccc3c2NC(=O)c2ccc(OC(C)C)cc2)c1	nt	i	i	i	i	i
CC1Cc2ccccc2N1C(=O)CSc1nc2ccc(NC(=O)COc3ccccc3)cc2s1 (centres undefined)	nt	i	i	i	i	i
O=c1c(-c2ccc(O)cc2O)coc2cc(O)cc(O)c12	i[11.6 µM]	i	31.6µM	?	?	?
CC(=O)c1ccc(NC(=S)NC(=O)/C=C/c2ccccc2)cc1	i	i	i	i	i	i
O=C(C[n+]1cccc(Br)c1)c1ccc2c(c1)CCCC2	nt	i	nt	nt	i	i
O=C(c1cccc(Cl)c1)N1c2ncnn2C2(CCCCC2)[C@@H]2CCCC[C@@H]21	nt	i	i	i	?	i
COc1cc(/C=N\NC(=O)c2ccc(C)nc2)ccc1OC(=O)c1ccc2c(c1)OCO2	i	i	20µM	?	i	i
Cc1ccc(C(C2=C(O)CC(C)(C)CC2=O)C2C(=O)CC(C)(C)CC2=O)s1 (centres undefined)	56µM	i	i	i	i	i
CCOc1ccc(NC(=O)CN(C)Cc2cc(=O)n3c(-c4ccccc4)csc3n2)cc1OCC	i	i	25.1µM	i	?	i
CCCSS/C(CCO)=C(/C)N(C=O)Cc1cnc(C)nc1N	nt	nt	nt	nt	nt	i[19.4 µM]
Cc1ccc2nc(-c3ccc(Cl)c(NC(=O)c4ccc5c(c4)OCCO5)c3)oc2c1	nt	i	i	i	i	i
COc1cc(NC(=O)c2cc(-c3cccc(OC)c3)n[nH]2)cc(OC)c1	nt	?	i	i	i	i
CCOc1ccc(C(=O)Nc2ccc(N3CCN(C(=O)c4ccco4)CC3)cc2)cc1Br	?	i	nt	?	25µM	i
O=C(O)c1cc(NS(=O)(=O)c2ccc3ccccc3c2)ccc1O	i	i	i	i	?	i
COc1cccc(CN(C)CC(=O)NC(=O)NCc2ccco2)c1	i	i	16µM	18µM	35µM	?
SMILES	WRN inhibitor	FEN1 inhibitor	Pol beta inh	Pol eta inh	Pol iota inh	POLK inh
Cc1nnc(NC(=O)Cc2cccs2)s1	i	i	35.5µM	?	44.7µM	?
COc1ccccc1NC(c1ccc(Cl)cc1)c1nnc(-c2cccc(F)c2)o1 (centres undefined)	nt	i	i	i	i	i
Cc1ccccc1CS(=O)(=O)Cc1ccc(C(=O)NCCc2ccc(Cl)cc2)o1	nt	i	i	i	i	i
COC(=O)c1ccc2cc(OC)c(OC)cc2c1	i	nt	nt	i	nt	nt
O=C(O)CCc1ccc(-c2ccc(Br)cc2)n1CC(=O)O	i	i	35.5µM	?	?	i
CCN(CC)C(=O)CSc1nc(-c2ccccc2)cc(-c2ccc(OC)cc2)c1C#N	nt	i	i	i	i	i
O=C(NNc1cc(Br)c(O)c(Br)c1)c1ccccc1	i	?	i	i	22.4µM	?
C=C1C(=O)O[C@@H]2C[C@@H](C)[C@@H]3C=CC(=O)[C@@]3(C)[C@@H](OC(C)=O)[C@H]12	i[11.6 µM]	i	i	44.7µM	?	i
O=C(Nc1ccc(Cl)cc1)Nc1nnc(-c2ccncc2)s1	i	i	i	?	i	i
Cc1cc(NS(=O)(=O)c2ccc(Nc3nc(-c4sc(N)nc4C)cs3)cc2)no1	25µM	56µM	i	10µM	3.2µM	25µM
CCOC(=O)c1c(C)oc2c(F)c(F)c(F)c(F)c2c1=O	i	i	i	?	?	79µM
OCC[N+]1(CCc2ccccc2)CCOCC1	nt	i	nt	nt	i	i
COc1ccc(Cl)cc1NC(=O)N1CCC(CN2CCc3ccccc3C2)CC1	nt	i	i	i	i	i
NCC1O[C@@H](O[C@H]2C(O)C(O[C@@H]3C(O[C@H]4OC(CO)C(O)C(O)C4N)C(N)CC(N)[C@H]3O)O[C@@H]2CO)C(N)C(O)C1O (some centres undefined)	nt	nt	nt	nt	nt	i
CC(NC(=O)c1ccc(NC(=O)c2nsc3ccccc23)cc1)c1ccccc1 (centres undefined)	nt	i	i	i	i	i
CCOc1ccc(C(=O)NCCn2cc(SCC(=O)Nc3ccccc3)c3ccccc32)cc1	nt	i	i	i	i	i
CN(C)c1ccc(C(=C2C=CC(=[N+](C)C)C=C2)c2c(O)c(S(=O)(=O)[O-])cc3cc(S(=O)(=O)O)ccc23)cc1	nt	44.7µM	nt	nt	?	8.91µM
CC(=O)Nc1ccc2c(c1)Cc1ccc(Cl)cc1-2	i[11.6 µM]	?	nt	i	79µM	i
CC(C)(C)NC(=O)c1cc(F)c(F)cc1Cl	i	i	89µM	i	i	i
CCn1nnc2c(N3CCCC3)ncnc21	nt	i	nt	nt	i	i
CC(=O)N1CCc2cc(S(=O)(=O)NC(C(=O)NC(C)c3ccccc3)C(C)C)ccc21 (centres undefined)	i	i	i	i	i	i
C[N+]1(Cc2ccccc2)CCC(C(=O)OCC2CCCC2)CC1 (centres undefined)	nt	nt	nt	nt	nt	i[19.4 µM]
Cc1ccc(NC(=O)Nc2nnc(-c3ccncc3)s2)cc1C	i[11.6 µM]	i	i	89µM	22µM	?
